# Most compounds without a hit are left out; they make up all but 5.3% or so of the library.
# PfM18AAP inh: blocks P. falciparum M18 aspartyl aminopeptidase. recombinant PfM18AAP, H-Glu-NHMec fluorogenic cleavage. inhibition, % at 7.35 µM. 290,000 tested, 1.2% active;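 active = inhibition above the campaign mean inhibition over all tested compounds plus 3 SD, cut at about 28% in these data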;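 also: 0% = plate median of test compound wells and 100% = 2 mM ZnCl2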
# HIF activator: HIF pathway transcriptional activation; AID 1910; 300,000 tested, 0.32% active; activation, % at 7.5 µM (by protocol); U2OS HRE-luciferase reporter, luminescence; normalized: DMSO 0%, desferrioxamine 100%;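 active = mean activation of at least 10% of the iron chelator positive control signal, with at least half of replicates also reaching 10%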
# Mot1-301 SUMO: inhibitors of SUMOylation pathway: yeast Mot1-301 growth rescue | S. cerevisiae Mot1-301 growth rescue, ATP luminescence, 38.5C; percent above DMSO median, 100 means doubled | growth rescue, % at 18.8 µM | 320,000 tested, 1% active;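 active = every valid replicate shows activation above 250% relative to neutral control wells; inactive = the rest, any valid replicate at or below 250%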;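 also: OY570 slx delta 5 strain wells were the positive control but not used for scaling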
# ALR inh: inhibitors of human sulfhydryl oxidase ALR. AID 485317. 290,000 tested, 3.8% active. P55789. inhibition, % (no concentration beside the values). purified ALR, DTT oxidation, H2O2 HRP-luminol luminescence;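 active = mean replicate inhibition above about 79%, with every replicate also reaching it, limit read from the data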
# Target sequence (P55789 whole entry, looked up): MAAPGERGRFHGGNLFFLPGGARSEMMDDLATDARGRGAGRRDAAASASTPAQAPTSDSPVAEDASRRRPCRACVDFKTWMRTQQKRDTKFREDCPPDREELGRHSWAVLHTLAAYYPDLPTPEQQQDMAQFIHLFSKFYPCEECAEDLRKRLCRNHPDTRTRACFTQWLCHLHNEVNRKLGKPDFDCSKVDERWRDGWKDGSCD
# Active calls of the source: *; . = no result shown.
SMILES,PfM18AAP inh,HIF activator,Mot1-301 SUMO,ALR inh
Cc1cccc(NC(=O)CC2SC(=O)N(c3ccccc3)C2=O)c1 (centres undefined),5,0,16,98*
CNC(=S)Nc1ccc2[nH]c(=O)[nH]c2c1,1,0,-12,52
COc1ccc(/C=C(\C#N)C(=O)c2c(C)[nH]c3ccccc23)cc1OC,17,0,2,15
COCc1cc(=O)n2[nH]cc(-c3ccccc3)c2n1,-2,2,150,50
COc1ccccc1N1C(=O)CC(Sc2n[nH]c(-c3cccc(C)c3)n2)C1=O (centres undefined),-60,-11,-3,99*
CCN1CCN(C(=O)C2CCN(S(=O)(=O)c3ccc(SC)cc3)CC2)CC1,6,-1,-10,-5
Cc1ccc(NCc2nnc(SCC(=O)N3c4ccccc4Sc4ccccc43)o2)c(C)c1,0,-1,92,-8
O=C(COC(=O)CCc1ccccc1)NNC(=O)c1ccccc1,.,.,2,-2
CN(C)c1ccc(NC(=O)c2cnsn2)cc1,2,3,231,99*
COc1ccc(CNC(=O)C2CSC(c3ccc(OC)cc3)N2C(C)=O)cc1 (centres undefined),7,.,-4,85*
CC(C)c1ccc(C2c3[nH]c4ccccc4c3C[C@H]3C(=O)N(c4ccccc4C(=O)N4CCC(C(=O)O)CC4)C(=O)N23)cc1 (some centres undefined),0,0,12,98*
O=C(O)CNC(=O)c1ccc(NC(=O)/C(=C/c2cccc([N+](=O)[O-])c2)NC(=O)c2ccco2)cc1,-3,-1,-9,1
C/C(=N\Nc1ccc(C)c(Cl)c1)c1ccncc1,15,0,136,.
Oc1cccc(C=NCc2ccccc2)c1O,14,0,9,-6
CCc1ccccc1Nc1nc(N)nc(CSCC(=O)c2cc(C)n(C)c2C)n1,18,-1,-15,98*
C=CCOc1ccccc1CNc1ccc2[nH]c(=O)[nH]c2c1,-63,-1,5,99*
CCOC(=O)Nc1sc2nc(C)cc(C)c2c1-n1cccc1,0,.,8,-6
O=C(N/N=C/c1cccnc1)NC12CC3CC(CC(C3)C1)C2,-2,0,-8,-14
C=CCNC(=O)c1onc(CSc2ccc(C(C)C)cc2)c1C(=O)O,-2,-2,9,97*
Cc1cccc(Nc2nnc(SCC(=O)Nc3ccccc3[N+](=O)[O-])s2)c1,-6,1,-21,3
CN(C)c1ccc(NC(=O)CSc2nnc(-c3cnccn3)n2C)cc1,14,1,-2,99*
Clc1ccc(Cl)c(OCCN2CCCC2)c1,5,1,77,1
COc1ccc(CSc2nc(O)cc(=O)n2CC(C)C)cc1F,0,-1,-10,99*
Cc1ccc(N2C(=O)CSC2c2ccccn2)cc1Cl (centres undefined),-11,.,-3,99*
N#Cc1c2ccc(OCC(N)=O)cc2n2ccccc12,-3,0,371*,-50
SMILES,PfM18AAP inh,HIF activator,Mot1-301 SUMO,ALR inh
COc1ccc2c(c1OC)C(=O)OC2Nc1nc(-c2ccc(-c3ccccc3)cc2)cs1 (centres undefined),0,0,12,96*
COc1ccc(S(=O)(=O)N/N=C(/C)c2ccncc2)cc1,7,-1,89,-3
COc1ccc(C(C)=O)cc1CSC(=N)N,5,0,1,99*
COc1cc([C@H]2OC[C@H]3[C@@H]2CO[C@H]3c2ccc(O)c(OC)c2)ccc1O,.,.,-2,98*
Cc1sc(NC(=O)c2ccco2)c(C(c2cccnc2)N2CCN(c3ccc(F)cc3)CC2)c1C (centres undefined),-2,1,29,-1
Cc1ccc(N(C(C)C(=O)Nc2ccc(S(=O)(=O)N3CCOCC3)cc2)S(C)(=O)=O)cc1C (centres undefined),6,0,286*,-13
CC1=C(C(=O)OC2CCCCC2)C(c2ccccc2)NC(=O)N1 (centres undefined),3,-1,7,97*
COc1ccc(C2C(C(=O)Nc3cccc(OC)c3)c3ccccc3C(=O)N2C)cc1 (centres undefined),1,0,3,-5
COc1ccc(/C=N\NC(=O)CC(=O)Nc2cccc(Cl)c2)cc1OC,-2,-2,3,-2
C/C(=N\NC(=O)CCCNc1ccc(C)cc1)c1ccccn1,-1,0,.,98*
CCN(CC)S(=O)(=O)c1ccc(N2CCCCC2)c(NC(=O)/C(C#N)=C/c2ccc(OC)cc2)c1,0,0,63,-5
Cc1ccc(-c2nc3ncccn3c2NC(=O)C2CC2)cc1,-12,0,6,1
CCCn1c(SCC(=O)NCc2ccccc2Cl)n[nH]c1=O,-9,-1,-2,-1
O=C(c1cnn(C(=O)c2ccccc2)c1)c1ccccc1O,31*,1,91,.
COc1ccc(C(=O)N2CCc3ccc(NC(=O)c4ccccn4)cc3C2)cc1F,9,3,.,.
